The campaign covered roughly 5,500 compounds. About 2,000 (36%) were called active. Another 18% or so got no clear call; they are omitted. This is one part of the list. Values without a mark were called inactive. Rule as the data show it: active = normalized growth mostly below about 0.91 (no sharp cut-off); inconclusive = no clear call, values can overlap the other calls; inactive = mostly above about 0.92.
Test: chemical genetic growth profiling, strain panel (AID 1159580);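 also: tested at 20 µM; growth read once vehicle control cultures reached saturation at 30 °C; 1 = growth at the plate median or of vehicle wells; lower values mean less growth of the strain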
Conditions: S. cerevisiae deletion strains, growth OD
[1] = locus YAL021C, strain ccr4, active compounds read low
[2] = locus YAL026C, strain drs2, active compounds read low
[3] = locus YAL030W, strain snc1, active compounds read low
[4] = locus YBL061C, strain skt5, active compounds read low
[5] = locus YBR009C, strain hhf1, active compounds read low
[6] = locus YBR023C, strain chs3, active compounds read low
[7] = locus YBR171W, strain sec66, active compounds read low
[8] = locus YBR231C, strain swc5, active compounds read low
[9] = locus YBR279W, strain paf1, active compounds read low
[10] = locus YCL011C, strain gbp2, active compounds read low
[11] = locus YCL016C, strain dcc1, active compounds read low
[12] = locus YCL069W, strain vba3, active compounds read low
[13] = locus YCR088W, strain abp1, active compounds read low
[14] = locus YDL005C, strain med2, active compounds read low
[15] = locus YDL040C, strain nat1, active compounds read low
[16] = locus YDR001C, strain nth1, active compounds read low
[17] = locus YDR069C, strain doa4, active compounds read low
[18] = locus YDR137W, strain rgp1, active compounds read low
[19] = locus YDR159W, strain sac3, active compounds read low
[20] = locus YDR297W, strain sur2, active compounds read low
[21] = locus YDR334W, strain swr1, active compounds read low
[22] = locus YDR335W, strain msn5, active compounds read low
[23] = locus YDR392W, strain spt3, active compounds read low
[24] = locus YEL003W, strain gim4, active compounds read low
[25] = locus YEL037C, strain rad23, active compounds read low
[26] = locus YEL061C, strain CIN8 (second series), active compounds read low
[27] = locus YER015W, strain faa2, active compounds read low
[28] = locus YER016W, strain bim1, active compounds read low
[29] = locus YER111C, strain swi4, active compounds read low
[30] = locus YER155C, strain BEM2 (second series), active compounds read low
[31] = locus YFR010W, strain ubp6, active compounds read low
[32] = locus YGL167C, strain pmr1, active compounds read low
[33] = locus YGL173C, strain kem1, active compounds read low
[34] = locus YGL227W, strain vid30, active compounds read low
[35] = locus YGL240W, strain doc1, active compounds read low
[36] = locus YGL253W, strain hxk2, active compounds read low
[37] = locus YHR013C, strain ard1, active compounds read low
[38] = locus YHR027C, strain rpn1, active compounds read low
[39] = locus YHR142W, strain chs7, active compounds read low
[40] = locus YJL092W, strain hpr5, active compounds read low
[41] = locus YJL095W, strain BCK1 (second series), active compounds read low
[42] = locus YJL115W, strain asf1, active compounds read low
[43] = locus YJL129C, strain trk1, active compounds read low
[44] = locus YJL154C, strain vps35, active compounds read low
[45] = locus YJL164C, strain tpk1, active compounds read low
[46] = locus YJL166W, strain qcr8, active compounds read low
[47] = locus YKL160W, strain elf1, active compounds read low
[48] = locus YKR026C, strain gcn3, active compounds read low
[49] = locus YKR091W, strain srl3, active compounds read low
[50] = locus YLL001W, strain dnm1, active compounds read low
[51] = locus YLL026W, active compounds read low
[52] = locus YLL041C, strain sdh2, active compounds read low
[53] = locus YLR027C, strain aat2, active compounds read low
[54] = locus YLR221C, strain rsa3, active compounds read low
[55] = locus YLR258W, strain gsy2, active compounds read low
[56] = locus YLR262C, strain YPT6 (second series), active compounds read low
[57] = locus YLR320W, strain mms22, active compounds read low
[58] = locus YLR342W, strain FKS1, active compounds read low
[59] = locus YLR357W, strain rsc2, active compounds read low
[60] = locus YLR370C, strain arc18, active compounds read low
[61] = locus YLR384C, strain iki3, active compounds read low
[62] = locus YML120C, strain ndi1, active compounds read low
[63] = locus YMR058W, strain fet3, active compounds read low
[64] = locus YMR125W, strain sto1, active compounds read low
[65] = locus YMR129W, active compounds read low
[66] = locus YMR205C, strain PFK2, active compounds read low
[67] = locus YMR231W, strain pep5, active compounds read low
[68] = locus YNL071W, strain lat1, active compounds read low
[69] = locus YNL209W, strain ssb2, active compounds read low
[70] = locus YNL248C, strain rpa49, active compounds read low
[71] = locus YNL322C, strain KRE1 (second series), active compounds read low
[72] = locus YNR049C, strain mso1, active compounds read low
[73] = locus YOR001W, strain rrp6, active compounds read low
[74] = locus YOR070C, strain gyp1, active compounds read low
[75] = locus YOR080W, strain dia2, active compounds read low
[76] = locus YOR083W, strain WHI5, active compounds read low
[77] = locus YOR106W, strain vam3, active compounds read low
[78] = locus YOR265W, strain rbl2, active compounds read low
[79] = locus YOR270C, strain vph1, active compounds read low
[80] = locus YOR290C, strain snf2, active compounds read low
[81] = locus YPL051W, strain arl3, active compounds read low
[82] = locus YPL078C, strain atp4, active compounds read low
[83] = locus YPL106C, strain sse1, active compounds read low
[84] = locus YPL240C, strain hsp82, active compounds read low

## CC1=C(/C=C/C(C)=C/C=C/C(C)=C/C=C/C=C(C)/C=C/C=C(C)/C=C/C(=O)[C@]2(C)C[C@@H](O)CC2(C)C)C(C)(C)C[C@H](O)C1
[1]
  normalized growth: 1.05
[2]
  normalized growth: 1.06
[3]
  normalized growth: 1.01
[4]
  normalized growth: 1.03
[5]
  normalized growth: 0.996
[6]
  normalized growth: 1.03
[7]
  normalized growth: 1.03
[8]
  normalized growth: 0.995
[9]
  normalized growth: 1.05
[10]
  normalized growth: 1.01
[11]
  normalized growth: 1.02
[12]
  normalized growth: 1.04
[13]
  normalized growth: 1.02
[14]
  normalized growth: 1.03
[15]
  normalized growth: 1.02
[16]
  normalized growth: 1.02
[17]
  normalized growth: 1.05
[18]
  normalized growth: 1.05
[19]
  normalized growth: 0.98
Locus YDR195W, strain ref2
  normalized growth: 0.978
[20]
  normalized growth: 1.02
[21]
  normalized growth: 1.02
[22]
  normalized growth: 1.03
[23]
  normalized growth: 0.984
[24]
  normalized growth: 0.997
[25]
  normalized growth: 1.02
[26]
  normalized growth: 1.04
[27]
  normalized growth: 1.04
[28]
  normalized growth: 1.03
[29]
  normalized growth: 1.03
[30]
  normalized growth: 1.03
[31]
  normalized growth: 1.02
[32]
  normalized growth: 1.03
[33]
  normalized growth: 1
[34]
  normalized growth: 1.02
[35]
  normalized growth: 0.968
[36]
  normalized growth: 1.03
[37]
  normalized growth: 1.03
[38]
  normalized growth: 1
Locus YHR030C, strain SLT2, active compounds read low
  normalized growth: 0.991
Locus YHR079C, strain IRE1, active compounds read low
  normalized growth: 0.987
[39]
  normalized growth: 1.06
[40]
  normalized growth: 1.02
[41]
  normalized growth: 1.02
Locus YJL095W, strain BCK1, active compounds read low
  normalized growth: 1.01
[42]
  normalized growth: 1.02
[43]
  normalized growth: 1.05
[44]
  normalized growth: 1.01
[45]
  normalized growth: 1.02
[46]
  normalized growth: 1.04
Locus YJR066W, strain TOR1, active compounds read low
  normalized growth: 0.942
[47]
  normalized growth: 1.02
[48]
  normalized growth: 1.04
[49]
  normalized growth: 1.01
[50]
  normalized growth: 1
[51]
  normalized growth: 1.02
[52]
  normalized growth: 1.03
[53]
  normalized growth: 1.02
Locus YLR113W, strain HOG1, active compounds read low
  normalized growth: 0.991
[54]
  normalized growth: 1
[55]
  normalized growth: 1.02
[56]
  normalized growth: 1.02
[57]
  normalized growth: 0.981
[58]
  normalized growth: 1.04
[59]
  normalized growth: 1.06
[60]
  normalized growth: 1.02
[61]
  normalized growth: 1.01
[62]
  normalized growth: 0.986
[63]
  normalized growth: 1.05
[64]
  normalized growth: 1.02
[65]
  normalized growth: 1.02
[66]
  normalized growth: 0.995
[67]
  normalized growth: 1.04
[68]
  normalized growth: 1.03
Locus YNL183C, strain NPR1, active compounds read low
  normalized growth: 0.944
[69]
  normalized growth: 1.02
[70]
  normalized growth: 1.12 [resistant] (active)
[71]
  normalized growth: 1.03
[72]
  normalized growth: 1.01
[73]
  normalized growth: 1.01
[74]
  normalized growth: 1.02
[75]
  normalized growth: 1.03
[76]
  normalized growth: 0.993
[77]
  normalized growth: 1.05
Locus YOR231W, strain MKK1, active compounds read low
  normalized growth: 1.01
[78]
  normalized growth: 1.02
[79]
  normalized growth: 1.16
[80]
  normalized growth: 1.04
[81]
  normalized growth: 1.06
[82]
  normalized growth: 1.05
[83]
  normalized growth: 1.05
[84]
  normalized growth: 1.01
Locus YPL256C, strain CLN2, active compounds read low
  normalized growth: 0.995

## CC1=C(/C=C/C(C)=C/C=C/C(C)=C/C=C/C=C(C)/C=C/C=C(C)/C=C/C2=C(C)C(=O)CCC2(C)C)C(C)(C)CCC1=O
[1]
  normalized growth: 1.02
[2]
  normalized growth: 0.964
[3]
  normalized growth: 0.981
[4]
  normalized growth: 0.981
[5]
  normalized growth: 0.941
[6]
  normalized growth: 0.987
[7]
  normalized growth: 0.975
[8]
  normalized growth: 0.982
[9]
  normalized growth: 0.989
[10]
  normalized growth: 0.96
[11]
  normalized growth: 1
Locus YCL061C, strain MRC1, active compounds read low
  normalized growth: 1.01
[12]
  normalized growth: 0.975
[13]
  normalized growth: 0.994
[14]
  normalized growth: 0.981
[15]
  normalized growth: 0.978
[16]
  normalized growth: 0.986
[17]
  normalized growth: 0.996
[18]
  normalized growth: 1.03
[19]
  normalized growth: 0.961
Locus YDR195W, strain ref2
  normalized growth: 0.944
[20]
  normalized growth: 0.995
[21]
  normalized growth: 0.982
[22]
  normalized growth: 0.992
[23]
  normalized growth: 0.92
[24]
  normalized growth: 0.979
[25]
  normalized growth: 0.971
[26]
  normalized growth: 0.979
[27]
  normalized growth: 0.984
[28]
  normalized growth: 1.01
[29]
  normalized growth: 0.963
[30]
  normalized growth: 0.973
[31]
  normalized growth: 0.971
[32]
  normalized growth: 0.978
[33]
  normalized growth: 0.99
[34]
  normalized growth: 0.971
[35]
  normalized growth: 1.01
[36]
  normalized growth: 0.963
[37]
  normalized growth: 0.958
[38]
  normalized growth: 0.997
[39]
  normalized growth: 1.01
[40]
  normalized growth: 0.999
[41]
  normalized growth: 1
[42]
  normalized growth: 0.98
[43]
  normalized growth: 0.989
[44]
  normalized growth: 0.975
[45]
  normalized growth: 1.02
[46]
  normalized growth: 1
Locus YJL187C, strain SWE1, active compounds read low
  normalized growth: 0.985
[47]
  normalized growth: 1.07
[48]
  normalized growth: 0.977
[49]
  normalized growth: 0.985
[50]
  normalized growth: 0.997
[51]
  normalized growth: 0.987
[52]
  normalized growth: 0.998
[53]
  normalized growth: 1.01
[54]
  normalized growth: 1.01
[55]
  normalized growth: 0.982
[56]
  normalized growth: 1.05
[57]
  normalized growth: 0.99
[58]
  normalized growth: 0.983
[59]
  normalized growth: 0.966
[60]
  normalized growth: 0.986
[61]
  normalized growth: 0.998
[62]
  normalized growth: 0.996
[63]
  normalized growth: 0.965
[64]
  normalized growth: 0.92
[65]
  normalized growth: 0.975
[66]
  normalized growth: 0.937
[67]
  normalized growth: 0.987
[68]
  normalized growth: 0.99
[69]
  normalized growth: 0.991
[70]
  normalized growth: 1.03
[71]
  normalized growth: 0.989
[72]
  normalized growth: 0.965
[73]
  normalized growth: 1.03
[74]
  normalized growth: 1.02
[75]
  normalized growth: 0.993
[76]
  normalized growth: 1.05
[77]
  normalized growth: 0.986
[78]
  normalized growth: 1.01
[79]
  normalized growth: 0.871
[80]
  normalized growth: 0.934
[81]
  normalized growth: 1.02
[82]
  normalized growth: 0.997
[83]
  normalized growth: 1.01
[84]
  normalized growth: 1

Reference: PubChem BioAssay AID1159580 (chemical genetic matrix, 2015)
